Data reported in PubChem BioAssay (NCATS).
“And” between values parts separate entries of the source, which are not always exact repeats. Equal entries are not always repeated. Records with an inconclusive call do not appear. A call without a number means that no potency is given here. The source made the active and inactive calls. The call rests on the fitted dose curve; in most records, active means well fitted inhibition curve with a large enough effect; inconclusive means small, poorly fitted or top-dose-only effect; inactive means flat fitted curve, though single readings scatter.

target: Voltage-gated inwardly rectifying potassium channel KCNH2 (Homo sapiens) (UniProt Q12809); test: qHTS Assay for Small Molecule Inhibitors of the Human hERG Channel Activity (AID 588834); conditions: U2OS BacMam hERG, FluxOR thallium flux fluorescence; series mostly up to 46.1 µM;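 further: top concentration of the series differs between compounds; lower thallium flux fluorescence means stronger hERG block; nearly all actives have a fitted effect of over 50% in size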
Outline: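 Concentration-response qHTS measuring drop in thallium-sensitive dye signal. U2OS cells carrying BacMam hERG; compound exposure ~10 min, then stimulation buffer and 2 min read at 1 sec intervals.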

Voltage-gated inwardly rectifying potassium channel KCNH2 (Homo sapiens), sequence (Q12809 whole entry, looked up): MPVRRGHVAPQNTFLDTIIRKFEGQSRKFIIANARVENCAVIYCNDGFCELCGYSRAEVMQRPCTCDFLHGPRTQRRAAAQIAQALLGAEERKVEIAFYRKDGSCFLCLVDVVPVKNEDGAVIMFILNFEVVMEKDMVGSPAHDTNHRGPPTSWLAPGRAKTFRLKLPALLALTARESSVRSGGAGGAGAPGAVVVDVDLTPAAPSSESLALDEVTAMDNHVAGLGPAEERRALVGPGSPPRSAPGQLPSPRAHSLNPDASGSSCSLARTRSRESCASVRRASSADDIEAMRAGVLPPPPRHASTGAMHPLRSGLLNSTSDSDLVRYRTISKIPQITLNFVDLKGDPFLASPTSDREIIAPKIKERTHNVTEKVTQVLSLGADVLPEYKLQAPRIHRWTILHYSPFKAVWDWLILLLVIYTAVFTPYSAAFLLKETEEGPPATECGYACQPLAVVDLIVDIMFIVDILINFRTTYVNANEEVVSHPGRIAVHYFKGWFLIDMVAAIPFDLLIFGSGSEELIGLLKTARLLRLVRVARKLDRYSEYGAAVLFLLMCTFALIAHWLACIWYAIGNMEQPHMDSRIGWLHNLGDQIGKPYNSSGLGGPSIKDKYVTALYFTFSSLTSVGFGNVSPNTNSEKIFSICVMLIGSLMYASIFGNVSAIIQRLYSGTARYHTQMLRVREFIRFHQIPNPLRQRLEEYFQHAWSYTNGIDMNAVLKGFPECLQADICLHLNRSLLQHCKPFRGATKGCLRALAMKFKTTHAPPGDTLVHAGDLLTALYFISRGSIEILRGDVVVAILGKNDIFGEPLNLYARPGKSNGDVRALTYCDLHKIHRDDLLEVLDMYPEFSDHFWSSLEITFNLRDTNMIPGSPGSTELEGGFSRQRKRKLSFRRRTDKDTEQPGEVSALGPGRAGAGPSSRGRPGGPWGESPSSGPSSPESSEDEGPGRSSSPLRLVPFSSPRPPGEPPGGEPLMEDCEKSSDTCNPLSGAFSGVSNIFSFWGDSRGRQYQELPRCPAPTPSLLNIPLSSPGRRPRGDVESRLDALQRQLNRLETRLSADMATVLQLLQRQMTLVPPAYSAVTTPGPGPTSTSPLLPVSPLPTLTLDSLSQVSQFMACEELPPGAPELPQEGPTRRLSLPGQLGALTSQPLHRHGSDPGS

| SMILES | Potency |
| --- | --- |
| CCOC(=S)SSC(=S)OCC | inactive |
| CNC(=O)[C@H](Cc1c[nH]c2ccccc12)NC(=O)[C@@H](CC(=O)NO)CC(C)C | inactive |
| CCOC(=O)c1c[nH]c2cc(OCC(C)C)c(OCC(C)C)cc2c1=O | inactive |
| Cc1cccc(C)c1NC(=O)C1CCCCN1C (stereo unspecified) | inactive |
| O=C(CCCN1CCN2CCCC2C1)c1ccc(F)cc1 (stereo unspecified) | inactive |
| CC1(O)CCC(C(C)(C)O)CC1 (stereo unspecified) | inactive |
| N[C@H](CC(=O)O)C(=O)O | inactive |
| CC12CCC(C[N+](C)(CCC[N+](C)(C)C)C1)C2(C)C (stereo unspecified) | inactive |
| CC1CC(O)CC(C)(C)C1 (stereo unspecified) | inactive |
| CC(C)=CCC/C(C)=C/CC/C(C)=C/CC/C=C(\C)CC/C=C(\C)CCC=C(C)C | inactive |
| COC(=O)CCC[N+](C)(C)C | inactive |
| CCOc1ccc(S(=O)(=O)O)c2cccnc12 | inactive |
| O=P(O)(O)CP(=O)(O)O | inactive |
| CCCc1ccc(C(=O)O)cc1 | inactive |
| CCCCC[C@H](O)/C=C/[C@@H]1[C@H]2C/C(=C/CCCC(=O)O)O[C@H]2C[C@H]1O | inactive |
| O=C(O)[C@H]1CN(C/C=C/P(=O)(O)O)CCN1 | inactive |
| Nc1nc(=O)n([C@@H]2CS[C@H](CO)O2)cc1F | inactive |
| CN1c2c(nc(N)[nH]c2=O)NCC1CNc1ccc(C(=O)NC(CCC(=O)O)C(=O)O)cc1 (stereo unspecified) | inactive |
| O=C(Nc1ccc(O)cc1)c1ccccc1O | inactive |

| SMILES | Potency |
| --- | --- |
| CN1C(=O)OC(C)(C)C1=O | inactive |
| CC(C)Cc1ccc([C@@H](C)C(=O)NS(C)(=O)=O)cc1 | inactive |
| CO/N=C(\C(=O)N[C@@H]1C(=O)N2C(C(=O)[O-])=C(C[n+]3cccc4c3CCC4)CS[C@H]12)c1csc(N)n1 | inactive |
| NC(=O)C1c2ccccc2CCc2ccccc21 | inactive |
| Cc1cc(C(=O)NCCc2ccc(S(=O)(=O)NC(=O)NN3CCCCCC3)cc2)no1 | inactive |
| FCOC(C(F)(F)F)C(F)(F)F | inactive |
| Cc1ccc(C(C)(C)c2ccc(C)cc2)cc1 | inactive |
| FC(F)OC(Cl)C(F)(F)F (stereo unspecified) | inactive |
| CCCC(=O)O | inactive |
| CC1(C)S[C@@H]2[C@H](NC(=O)C3(N)CCCCC3)C(=O)N2[C@H]1C(=O)O | inactive |
| COC(=O)[C@@H](N)CS | inactive |
| Cc1cc(-c2ccc(N=Nc3ccc4c(S(=O)(=O)O)cc(S(=O)(=O)O)c(N)c4c3O)c(C)c2)ccc1N=Nc1ccc2c(S(=O)(=O)O)cc(S(=O)(=O)O)c(N)c2c1O | inactive |
| C[C@H](O)CN(C)C | inactive |
| O=C(O)CCC/C=C\C[C@@H]1[C@@H](/C=C/[C@@H](O)COc2cccc(Cl)c2)[C@H](O)C[C@@H]1O | inactive |
| S=C=Nc1ccc(N=C=S)cc1 | inactive |
| CC(C)c1ncc([N+](=O)[O-])n1C | inactive |
| O=C(O)C1=C(CSc2nnnn2CS(=O)(=O)O)CS[C@@H]2[C@H](NC(=O)[C@H](O)c3ccccc3)C(=O)N12 | inactive |
| O=S(=O)(O)CCCS(=O)(=O)O | inactive |
| CC1C(=O)CC2C3(C)CCC2(C(C)C(=O)O)C(=O)C13 (stereo unspecified) | inactive |

target: Luciferin 4-monooxygenase (Photinus pyralis) (UniProt P08659); test: Biochemical firefly luciferase enzyme assay for NPC (AID 624030); further: nearly all actives have a fitted effect of over 70% in size; further: potency means the concentration at half of the fitted maximal effect; conditions: purified P. pyralis luciferase, luminescence, 5 min; series mostly up to 58.6 µM
Outline: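 Direct inhibition of firefly luciferase enzyme (10 nM final, 50 mM Tris Acetate) assessed by luminescence within 5 minutes. Percent activity scaled between DMSO and PTC124 positive control, with concentration-effect curves classified by fit quality and response.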

Luciferin 4-monooxygenase (Photinus pyralis), sequence (P08659 whole entry, looked up): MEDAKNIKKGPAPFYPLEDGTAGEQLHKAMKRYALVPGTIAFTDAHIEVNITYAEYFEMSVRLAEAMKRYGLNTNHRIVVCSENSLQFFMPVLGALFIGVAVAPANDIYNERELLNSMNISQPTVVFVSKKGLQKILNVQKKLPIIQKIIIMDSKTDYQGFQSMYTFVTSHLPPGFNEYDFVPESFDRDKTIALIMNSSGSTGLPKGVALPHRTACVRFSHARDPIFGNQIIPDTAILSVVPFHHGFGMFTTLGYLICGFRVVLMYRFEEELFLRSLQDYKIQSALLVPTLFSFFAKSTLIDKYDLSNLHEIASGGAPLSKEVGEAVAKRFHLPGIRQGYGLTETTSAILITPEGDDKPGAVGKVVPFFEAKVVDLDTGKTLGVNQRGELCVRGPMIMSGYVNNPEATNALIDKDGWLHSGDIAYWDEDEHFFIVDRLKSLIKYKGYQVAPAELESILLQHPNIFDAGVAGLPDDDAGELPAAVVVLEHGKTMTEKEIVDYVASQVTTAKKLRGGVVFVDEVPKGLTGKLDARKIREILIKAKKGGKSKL

| SMILES | Potency |
| --- | --- |
| CCOC(=S)SSC(=S)OCC | inactive |
| CNC(=O)[C@H](Cc1c[nH]c2ccccc12)NC(=O)[C@@H](CC(=O)NO)CC(C)C | inactive |
| CCOC(=O)c1c[nH]c2cc(OCC(C)C)c(OCC(C)C)cc2c1=O | inactive |
| Cc1cccc(C)c1NC(=O)C1CCCCN1C (stereo unspecified) | inactive |
| O=C(CCCN1CCN2CCCC2C1)c1ccc(F)cc1 (stereo unspecified) | inactive |
| CC1(O)CCC(C(C)(C)O)CC1 (stereo unspecified) | inactive |
| N[C@H](CC(=O)O)C(=O)O | inactive |
| CC12CCC(C[N+](C)(CCC[N+](C)(C)C)C1)C2(C)C (stereo unspecified) | inactive |
| CC1CC(O)CC(C)(C)C1 (stereo unspecified) | inactive |
| CC(C)=CCC/C(C)=C/CC/C(C)=C/CC/C=C(\C)CC/C=C(\C)CCC=C(C)C | inactive |
| COC(=O)CCC[N+](C)(C)C | inactive |
| CCOc1ccc(S(=O)(=O)O)c2cccnc12 | inactive |
| O=P(O)(O)CP(=O)(O)O | inactive |
| CCCc1ccc(C(=O)O)cc1 | inactive |
| CCCCC[C@H](O)/C=C/[C@@H]1[C@H]2C/C(=C/CCCC(=O)O)O[C@H]2C[C@H]1O | inactive |
| O=C(O)[C@H]1CN(C/C=C/P(=O)(O)O)CCN1 | inactive |
| Nc1nc(=O)n([C@@H]2CS[C@H](CO)O2)cc1F | inactive |
| CN1c2c(nc(N)[nH]c2=O)NCC1CNc1ccc(C(=O)NC(CCC(=O)O)C(=O)O)cc1 (stereo unspecified) | inactive |
| O=C(Nc1ccc(O)cc1)c1ccccc1O | 14.4 µM (active) |

| SMILES | Potency |
| --- | --- |
| CN1C(=O)OC(C)(C)C1=O | inactive |
| CC(C)Cc1ccc([C@@H](C)C(=O)NS(C)(=O)=O)cc1 | inactive |
| CO/N=C(\C(=O)N[C@@H]1C(=O)N2C(C(=O)[O-])=C(C[n+]3cccc4c3CCC4)CS[C@H]12)c1csc(N)n1 | inactive |
| NC(=O)C1c2ccccc2CCc2ccccc21 | inactive |
| Cc1cc(C(=O)NCCc2ccc(S(=O)(=O)NC(=O)NN3CCCCCC3)cc2)no1 | inactive |
| FCOC(C(F)(F)F)C(F)(F)F | inactive |
| Cc1ccc(C(C)(C)c2ccc(C)cc2)cc1 | inactive |
| FC(F)OC(Cl)C(F)(F)F (stereo unspecified) | inactive |
| CCCC(=O)O | inactive |
| CC1(C)S[C@@H]2[C@H](NC(=O)C3(N)CCCCC3)C(=O)N2[C@H]1C(=O)O | inactive |
| COC(=O)[C@@H](N)CS | inactive |
| Cc1cc(-c2ccc(N=Nc3ccc4c(S(=O)(=O)O)cc(S(=O)(=O)O)c(N)c4c3O)c(C)c2)ccc1N=Nc1ccc2c(S(=O)(=O)O)cc(S(=O)(=O)O)c(N)c2c1O | 28.7 µM (active) and 14.4 µM (active) |
| C[C@H](O)CN(C)C | inactive |
| O=C(O)CCC/C=C\C[C@@H]1[C@@H](/C=C/[C@@H](O)COc2cccc(Cl)c2)[C@H](O)C[C@@H]1O | inactive |
| S=C=Nc1ccc(N=C=S)cc1 | inactive |
| CC(C)c1ncc([N+](=O)[O-])n1C | inactive |
| O=C(O)C1=C(CSc2nnnn2CS(=O)(=O)O)CS[C@@H]2[C@H](NC(=O)[C@H](O)c3ccccc3)C(=O)N12 | inactive |
| O=S(=O)(O)CCCS(=O)(=O)O | inactive |
| CC1C(=O)CC2C3(C)CCC2(C(C)C(=O)O)C(=O)C13 (stereo unspecified) | inactive |
